Screening results: PubChem, several laboratories
KKLEB tox: counter-screen for CF NF-kB inhibitors: cytotoxicity; KKLEB CF airway cells viability, ATPlite luminescence, overnight; active compounds read low; cells stimulated with P. aeruginosa culture filtrate; activity change (cytotoxicity), % at 5 µM; 0.36% of 360,000 active;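 active means corrected activity change at or below -50% at 5 µM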
CHOP inhibitor: CHOP inhibition in unfolded protein response. 3.8% of 220,000 active. CHO-K1 CHOP-promoter luciferase, tunicamycin-induced, 15-18 h. inhibition, % at 10 µM. AID 2732;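 active means compounds that reduced the stress-induced luciferase reporter signal by more than about 70% of percent inhibition, limit read from the data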;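 further: 0% = tunicamycin plus vehicle and 100% = wells without tunicamycin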
MITF TRPM1 inh: inhibitors of MITF-driven TRPM1 promoter in melanoma cells; SK-MEL-5 TRPM1 promoter luciferase, 24 h; inhibition, % at 12.5 µM; 0.83% of 330,000 active; AID 488899;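 active means mean inhibition across replicates of 60% or more, whatever share of single replicates reaches that level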
CF NFkB block: blocks PAF-induced NF-kB reporter in cystic fibrosis cells. KKLEB NF-kB-GFP reporter, GFP fluorescence overnight. inhibition, % at 5 µM. 0.86% of 360,000 active. AID 588850;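 active means at least 50% inhibition at 5 µM, scaled per plate between neutral and stimulator controls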;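 further: PAF is a Pseudomonas aeruginosa culture filtrate used as stimulus; plate controls were PAF-stimulated DMSO wells for no effect and unstimulated DMSO wells for full effect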
Peg3 prom inh: reduces Peg3 promoter-driven luciferase expression in HeLa; HeLa PEG-Prom luciferase reporter, luminescence, overnight; inhibition, % at 20 µM; 1.7% of 360,000 active; AID 588405;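 active means inhibition of at least 50% at 20 µM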
HIF-2a inh: HIF-2a inhibition; 786-0 RCC cells HIF-2a reporter, luciferase luminescence, overnight; inhibition, % at 18.8 µM; 0.72% of 360,000 active; AID 624352;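 active means inhibition of the luminescence signal of 40% or more relative to plate controls, in a single-dose primary screen at 18.75 µM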
Starred values were filed as active, the others as inactive. Rows were chosen to be rich in hits. Some 4.3% of all compounds tested hit in one or more screens of this group.

Results for COc1ccc2[nH]c(C(=O)O)c(NS(=O)(=O)c3ccc(C)cc3C)c2c1 ?
KKLEB tox: 19; MITF TRPM1 inh: 18; CF NFkB block: -4; Peg3 prom inh: -3; HIF-2a inh: 5

Results for Cc1ccccc1OCCCC(=O)Nc1ccc(Br)cc1 ?
KKLEB tox: 13; CHOP inhibitor: 96*; MITF TRPM1 inh: -14; CF NFkB block: 5; Peg3 prom inh: -50; HIF-2a inh: -68

How did CCCCN(C(=O)c1ccccc1F)c1c(N)n(CCC)c(=O)[nH]c1=O do in these assays?
KKLEB tox: 0; MITF TRPM1 inh: 19; CF NFkB block: -12; Peg3 prom inh: 73*; HIF-2a inh: 10

How did Nc1ccn(CC(=O)NCCNc2ccc([N+](=O)[O-])cn2)c(=O)n1 do in these assays?
KKLEB tox: 0; MITF TRPM1 inh: 4; CF NFkB block: -6; Peg3 prom inh: -4; HIF-2a inh: 10

Results for CC(C)Sc1nc2c(c(=O)[nH]c(=O)n2C)n1Cc1ccc(Cl)cc1 ?
KKLEB tox: -21; CHOP inhibitor: 47; MITF TRPM1 inh: 8; CF NFkB block: 24; Peg3 prom inh: 19; HIF-2a inh: 18

How did Fc1cc(NC(=S)NCc2ccc(CNC(=S)Nc3ccc(Cl)c(F)c3)cc2)ccc1Cl do in these assays?
KKLEB tox: -8; CHOP inhibitor: 84*; MITF TRPM1 inh: 17; CF NFkB block: 38; Peg3 prom inh: 33; HIF-2a inh: 10

How did Cc1ccc(C(=O)C[n+]2cc(-c3ccc(C)cc3)n3c2CCCCC3)cc1 do in these assays?
KKLEB tox: -10; CHOP inhibitor: -9; MITF TRPM1 inh: 76*; CF NFkB block: 8; Peg3 prom inh: 14; HIF-2a inh: -9

What do the screens show for `COc1ccc2nc(NC(=O)Cn3cnc4ccccc4c3=O)sc2c1`?
KKLEB tox: -4; CHOP inhibitor: -13; MITF TRPM1 inh: -12; CF NFkB block: 12; Peg3 prom inh: -73; HIF-2a inh: -108

What do the screens show for `Cn1c(=O)c2c(nc(NCc3ccc4c(c3)OCO4)n2Cc2ccc(F)cc2)n(C)c1=O`?
KKLEB tox: -6; CHOP inhibitor: 17; MITF TRPM1 inh: 15; CF NFkB block: 3; Peg3 prom inh: 56*; HIF-2a inh: 18

How did Cc1cc(Oc2ccccc2)nc(-c2ccccc2)n1 do in these assays?
KKLEB tox: -11; CHOP inhibitor: 78*; MITF TRPM1 inh: -15; CF NFkB block: 12; Peg3 prom inh: -30; HIF-2a inh: -64

What do the screens show for `CCC(=O)Nc1cc2nn(-c3ccc(OC)cc3)nc2cc1C`?
KKLEB tox: -4; CHOP inhibitor: 59; MITF TRPM1 inh: -26; CF NFkB block: -3; Peg3 prom inh: -159; HIF-2a inh: -151

What do the screens show for `CC(C)OCCCNC(=S)NNC(=O)C(c1ccccc1)c1ccccc1`?
KKLEB tox: -6; CHOP inhibitor: 11; MITF TRPM1 inh: -2; CF NFkB block: 6; Peg3 prom inh: 9; HIF-2a inh: 2

How did O=C1CN2CCC1C/C2=C\c1ccnc2c(Cl)cccc12 (stereo unspecified) do in these assays?
KKLEB tox: -18; CHOP inhibitor: -6; MITF TRPM1 inh: -10; CF NFkB block: 10; Peg3 prom inh: 11; HIF-2a inh: 14

Results for CC(=O)c1ccc(N/N=C(/C(N)=O)C2=NC(C)(C)Cc3ccccc32)cc1 ?
KKLEB tox: -16; CHOP inhibitor: 19; MITF TRPM1 inh: 5; CF NFkB block: 26; Peg3 prom inh: 77*; HIF-2a inh: 31

How did Cc1noc2ncnc(Sc3ccc(Br)cc3)c12 do in these assays?
KKLEB tox: -5; CHOP inhibitor: 13; MITF TRPM1 inh: -17; CF NFkB block: 29; Peg3 prom inh: 99*; HIF-2a inh: 0

Results for COc1ccc(NC(=O)c2oc3ccc(S(=O)(=O)N4CCC5(CC4)OCCO5)cc3c2C)cc1 ?
KKLEB tox: -19; CHOP inhibitor: 45; MITF TRPM1 inh: 43; CF NFkB block: -11; Peg3 prom inh: 69*; HIF-2a inh: 1

What do the screens show for `Cc1cccc(C(=O)NCC(=O)OCC(=O)c2cc(C)n(CC3CCCO3)c2C)c1` (stereo unspecified)?
KKLEB tox: -11; CHOP inhibitor: 12; MITF TRPM1 inh: -8; CF NFkB block: 12; Peg3 prom inh: 12; HIF-2a inh: -32

What do the screens show for `CC(C)(C)c1ccc(Oc2ccc(N)cn2)cc1`?
KKLEB tox: 13; CHOP inhibitor: 88*; CF NFkB block: -18; Peg3 prom inh: 30; HIF-2a inh: 77*

Results for CCOC(=O)Cc1ccc(NC(=O)c2ccccc2Br)cc1 ?
KKLEB tox: -3; CHOP inhibitor: 4; MITF TRPM1 inh: -13; CF NFkB block: -6; Peg3 prom inh: -58; HIF-2a inh: -53

Results for CCOC(=O)c1ccc(NC(=O)c2nc[nH]c2C(=O)NCCCNC(=O)c2[nH]cnc2C(=O)Nc2ccc(C(=O)OCC)cc2)cc1 ?
KKLEB tox: 3; MITF TRPM1 inh: -6; CF NFkB block: -1; Peg3 prom inh: 13; HIF-2a inh: 8

What do the screens show for `CCCCCCOc1ccc(-c2ccc(C#N)cn2)cc1`?
KKLEB tox: 6; CHOP inhibitor: 74*; MITF TRPM1 inh: -7; CF NFkB block: -2; Peg3 prom inh: -24; HIF-2a inh: -32

Results for Fc1ccc(-c2cc(C(F)(F)F)nc(NCC3CCCO3)n2)cc1 (stereo unspecified) ?
KKLEB tox: 10; CHOP inhibitor: 84*; MITF TRPM1 inh: 0; CF NFkB block: 0; Peg3 prom inh: -1; HIF-2a inh: 11

What do the screens show for `COc1ccc(C(=S)N2CCCCCC2)cc1`?
KKLEB tox: -2; CHOP inhibitor: -9; MITF TRPM1 inh: -2; CF NFkB block: -12; Peg3 prom inh: -5; HIF-2a inh: 0

How did COc1ccc(C(O)c2ncc(-c3cccc(C(F)(F)F)c3)[nH]2)cc1F (stereo unspecified) do in these assays?
KKLEB tox: -21; CF NFkB block: -7; Peg3 prom inh: 21; HIF-2a inh: 12

What do the screens show for `CCc1cccc2sc(N3CCN(C(=O)c4ccc([N+](=O)[O-])o4)CC3)nc12`?
KKLEB tox: -5; MITF TRPM1 inh: 77*; CF NFkB block: 4; Peg3 prom inh: 2; HIF-2a inh: 38

How did Cc1nn(C(=O)CNS(=O)(=O)c2ccccc2)c(C)c1Sc1ccc(Cl)cc1 do in these assays?
KKLEB tox: 1; CHOP inhibitor: 82*; MITF TRPM1 inh: 2; CF NFkB block: 2; Peg3 prom inh: 8; HIF-2a inh: 4

What do the screens show for `COC(=O)C1=C(C)Nc2nnnn2C1c1cc(OC)ccc1OC` (stereo unspecified)?
KKLEB tox: 2; CHOP inhibitor: 19; MITF TRPM1 inh: -4; CF NFkB block: -14; Peg3 prom inh: 10; HIF-2a inh: -3

Results for O=C(OCc1c(-c2ccccc2)ncc2ccccc12)c1ccccc1C(F)(F)F ?
KKLEB tox: -17; MITF TRPM1 inh: 5; CF NFkB block: 36; Peg3 prom inh: -1; HIF-2a inh: 3
